# Data as given in article PMC4336329 (PLoS ONE, 2015).
# Out of some 310,000 compounds screened, about 14,000 (4.5%) showed an effect of 50% or more. The effect is printed as a negative number. The list comes from a sample in which strong results are over-represented; it also holds similar structures and randomly drawn compounds.
# Molecular target: human ether-à-go-go-related gene (hERG) potassium channel (human, UniProt Q12809)
# Test: primary screen, population patch clamp on CHO cells stably expressing hERG; higher = less effect of the substance
# 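Also: peak tail current of the secondary pulse compared with the same well before compound.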
# Sequence of human ether-à-go-go-related gene (hERG) potassium channel (Q12809 whole entry, looked up): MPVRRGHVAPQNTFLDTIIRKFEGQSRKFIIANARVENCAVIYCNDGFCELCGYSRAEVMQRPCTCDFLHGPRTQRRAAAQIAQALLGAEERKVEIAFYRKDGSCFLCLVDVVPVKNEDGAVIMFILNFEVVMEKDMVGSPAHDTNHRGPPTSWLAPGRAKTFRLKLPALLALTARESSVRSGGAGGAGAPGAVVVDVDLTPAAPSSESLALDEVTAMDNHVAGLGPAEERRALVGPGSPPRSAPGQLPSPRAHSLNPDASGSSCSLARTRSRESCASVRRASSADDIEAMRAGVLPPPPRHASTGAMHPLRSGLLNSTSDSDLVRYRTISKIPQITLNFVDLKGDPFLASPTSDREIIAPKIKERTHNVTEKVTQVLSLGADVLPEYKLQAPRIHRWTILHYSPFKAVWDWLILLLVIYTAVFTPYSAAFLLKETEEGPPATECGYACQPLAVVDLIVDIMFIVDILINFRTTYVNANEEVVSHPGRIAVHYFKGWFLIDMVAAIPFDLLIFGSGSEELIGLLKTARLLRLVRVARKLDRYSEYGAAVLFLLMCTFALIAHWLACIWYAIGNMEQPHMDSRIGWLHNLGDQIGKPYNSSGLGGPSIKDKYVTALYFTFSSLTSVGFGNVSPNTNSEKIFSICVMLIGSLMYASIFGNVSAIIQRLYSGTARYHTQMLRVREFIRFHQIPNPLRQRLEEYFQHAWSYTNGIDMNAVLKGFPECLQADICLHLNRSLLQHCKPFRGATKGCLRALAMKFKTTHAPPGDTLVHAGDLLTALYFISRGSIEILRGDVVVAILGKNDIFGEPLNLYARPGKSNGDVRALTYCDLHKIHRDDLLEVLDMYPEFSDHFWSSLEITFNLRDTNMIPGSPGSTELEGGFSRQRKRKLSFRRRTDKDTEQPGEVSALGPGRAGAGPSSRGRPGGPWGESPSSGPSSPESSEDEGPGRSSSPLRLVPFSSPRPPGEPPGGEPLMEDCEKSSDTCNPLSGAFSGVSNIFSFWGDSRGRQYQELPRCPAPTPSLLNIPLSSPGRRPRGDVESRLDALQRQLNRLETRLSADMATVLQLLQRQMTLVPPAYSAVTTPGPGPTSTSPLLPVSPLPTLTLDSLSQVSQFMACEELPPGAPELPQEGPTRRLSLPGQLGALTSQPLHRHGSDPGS
row,Compound,"hERG current change (%, negative = inhibition) at 10uM [%]"
1,Cc1cc(C)cc(N(CC(=O)Nc2cc(C)ccc2C)S(=O)(=O)c2c(C)[nH]c(=O)[nH]c2=O)c1,5.03
2,NC(=O)c1ccsc1NC(=O)CS(=O)(=O)c1ccc(Cl)cc1,-75.7
3,Cc1ccc(OC(=O)CCC(=O)Nc2ccc(C(N)=O)cc2)cc1,18.2
4,O=C(CCN1C(=O)c2ccccc2C1=O)Nn1cnnc1,-0.368
5,CCn1nc(C)cc1C(=O)NC1CCCc2c1cnn2-c1cc(F)cc(F)c1 (stereo not shown),-5.58
6,CC(NC(=O)C(C)(C)C)C(c1cccs1)N1CCN(Cc2ccccc2)CC1 (stereo not shown),-14.3
7,CC(C)(CC(=O)N1CCN(c2ccc(Cl)cc2)CC1)CC1=NS(=O)(=O)c2ccccc2N1,-61.1
8,COc1ccc(NC(=O)CN2CCN(S(=O)(=O)c3ccc(C(C)C)cc3)CC2)cc1OC,-66.5
9,C=CCn1c(COc2ccccc2OC)nc2ccccc21,-0.267
10,CCCCCc1cc(=O)oc2c(C(CCN3CCCCC3)c3ccc(OC)cc3)c(OC)cc(OC)c12 (stereo not shown),-59.1
11,C=CCNc1oc(-c2ccco2)nc1S(=O)(=O)c1ccccc1,-4.58
12,Cc1ccc(NC(=O)CCCn2nc(C)c3c(C)n(-c4ccccc4)nc3c2=O)cc1C,24.6
13,C=CCNC(=O)C1CCN(c2nc(C)cc(-c3ccccc3)n2)CC1,-51.3
14,O=c1[nH]ncn2cccc12,24.1
15,CCOC(=O)C1(CCOC)CCN(Cc2ccc(COC)o2)CC1,32.9
16,COc1ccc(C(=O)/C=C/c2cc(OC)c(O)c(OC)c2)c(F)c1,-52.3
17,N#Cc1ccc(NC(=O)CN2CCCC2)cc1Cl,0.986
18,O=C1CNC(=O)N1,13.6
19,CSc1nnc([C@@H](NC(=O)OC(C)(C)C)C(C)C)o1,-13.6
20,CC(=O)Nc1cc(C(=O)N(C)Cc2ccco2)ccc1Sc1ccc(Cl)cc1,-66.7
21,O=C(COc1ccc(-c2ccccc2)cc1)N1CCN(C(=O)c2cccs2)CC1,-41.8
22,CC(C)CCNC(=O)CCc1nnc2n(CCCOC(C)C)c(=O)c3ccccc3n12,-26.7

row,Compound,"hERG current change (%, negative = inhibition) at 10uM [%]"
1,COc1ccccc1NC(=O)COC(=O)c1ccccc1OCC(=O)Nc1ccc(SC(F)F)cc1,1.67
2,Cn1c(COc2ccc([N+](=O)[O-])cc2)nnc1SCC(N)=O,1.54
3,O=C(O)C(Cc1c[nH]c2ccccc12)N1CCS(=O)(=O)CC1 (stereo not shown),16.3
4,Cc1ccc(C)c(S(=O)(=O)NC(C)C(=O)Nc2ccc(-c3nc4ccccc4s3)cc2)c1 (stereo not shown),2.9
5,CCOc1ccc(Nc2cc(C)nc3c(C)cccc23)cc1,-45.6
6,CCOC(=O)C1(CCOC)CCN(C(C)CCc2ccc(OC)cc2)CC1 (stereo not shown),-71.1
7,CCn1nc(C)c(CNCc2cn[nH]c2-c2cc3ccccc3o2)c1C,-19
8,COc1ccc(CNCC(O)COc2ccc(C(C)(C)c3ccccc3)cc2)cc1.O=C(O)C(=O)O (stereo not shown),-12.3
9,O=C(Oc1ccc(-c2nnco2)cc1)N1CCOCC1,1.23
10,COc1ccc2c(C)cc(SCc3c(C)noc3C)nc2c1,-17
11,O=[N+]([O-])c1ccc(C2=CSC3=NCCN23)cc1,-32.9
12,COc1ccc(C)cc1NC(=O)CNc1ccccc1CN(C)C1CCCCC1,-19.6
13,[O-][n+]1c2cc(C(F)(F)F)ccc2c2n1CCN=C2c1ccc(Cl)cc1,-55.6
14,O=c1cc(-c2ccccc2)[nH]c2ccccc12,-11.4
15,CCOC(=O)c1ccc(NC(=S)N(CCCN(CC)CC)Cc2ccco2)cc1,-76.7
16,CCc1cc(C(=O)N/N=C/c2ccc(OC)cc2)c2ccccc2n1,-4.27
17,CCCc1cc(=O)oc2c(CN(CC)CC)c(O)c(Cl)cc12,-39.8
18,CCOC(=O)C1CCN(C(=O)CNC(=O)Cn2c(C)cc3ccccc3c2=O)CC1,6.61
19,Cc1cc(C(=O)Nc2ccc3[nH]ccc3c2)no1,6.46
20,c1ccc2c(c1)[nH]c1c(NCC3CCCO3)ncnc12 (stereo not shown),11
21,COc1ccc(CN(C)C(=O)CCN2C(=O)c3ccccc3C2=O)c(OC)c1OC,-2.22
22,CCOc1cc(C)nc(N2CCN(C3CCCCC3)CC2)n1,-67.5

row,Compound,"hERG current change (%, negative = inhibition) at 10uM [%]"
1,Cc1cccc(NC(=S)Nc2cccc3ccccc23)c1,15.9
2,CCOC(=O)c1cc(C(O)(C(=O)OC)C(F)(F)F)c(/N=C/N(C)C)o1 (stereo not shown),-6.94
3,O=C(COc1ccc(Cl)cc1Cl)N1CCN(c2ccccn2)CC1,-33.3
4,CCOc1ccc(S(=O)(=O)Nc2ccc(C(=O)NCc3ccncc3)cc2)cc1,-22.2
5,Nc1ccc(-c2cnc3ccccc3n2)cc1,0.217
6,COc1cccc(-c2cnc(NCc3cc(Cl)ccc3O)n2C)c1.O=C(O)C(=O)O,-24.1
7,COc1ccccc1NC(=O)C1CCOC1=O (stereo not shown),15.4
8,CC1(C)c2ccccc2N2CC(=O)NC21/C=C/c1ccco1 (stereo not shown),2.9
9,Cc1ccc2[nH]c(=O)c(C(c3nnnn3C3CCCC3)N(Cc3cccnc3)Cc3ccco3)cc2c1 (stereo not shown),-5.71
10,Cc1ccc(S(=O)(=O)N2CCCCC2C(=O)N2CCN(C)CC2)cc1 (stereo not shown),18.1
11,CCn1c(SCC(=O)N2CCN(c3cccc(Cl)c3)CC2)nc2ccccc2c1=O,-39.1
12,CC1CCN(C(=O)COC(=O)CCc2c[nH]c3ccccc23)CC1,9.1
13,Clc1ccc2c(c1)c1cc(Cl)ccc1n2CN1CCOCC1,-1.99
14,CCCNC(=O)CN(C)S(=O)(=O)c1c(C)cc(C)cc1C,6.62
15,CCCCn1c(SCc2nnc(-c3ccccc3)o2)nc2c1c(=O)n(C)c(=O)n2C,-56
16,Cc1ccc(C(=O)N/C(=C/c2ccco2)C(=O)NCc2ccco2)cc1,-12
17,CCC(C)(C)NC(=O)C(OC(=O)c1ccco1)c1ccccc1F (stereo not shown),13.4
18,Cn1c(=O)n(CCCOc2ccc(Cl)cc2)c2ccccc21,-13.7
19,C/C(=N/NC(=O)CNC(=O)c1cccs1)c1ccco1,11.7
20,O=C(NC(=S)Nc1cccc(F)c1)c1cccc([N+](=O)[O-])c1,20.6
21,O=C(CCN1C(=O)/C(=C/c2ccccc2Cl)SC1=S)NNC(=O)c1ccccc1O,-6.37
22,O=C(CN(Cc1ccccc1)C(=O)CNS(=O)(=O)c1ccccc1)NCc1ccco1,-0.255

row,Compound,"hERG current change (%, negative = inhibition) at 10uM [%]"
1,COc1ccc(NC(=O)c2oc3ccccc3c2NC(=O)C(C)(C)C)cc1,11.3
2,CCOc1ccc(C(=O)N2CCN(c3ncccn3)CC2)cc1,-9.8
3,c1ccc(C2=Nc3cccnc3C(c3ccccc3)=NN2)cc1,15.9
4,C[n+]1c(-c2ccccc2)cc(-c2ccc(Cl)cc2)cc1-c1ccccc1.[O-][Cl+3]([O-])([O-])[O-],-84.1
5,O=C(NC(=O)c1ccccc1F)Nc1nc(-c2cccs2)cc(C(F)(F)F)n1,4.49
6,COc1ccc(S(=O)(=O)N2CCCCCC2)cc1NC(=O)c1ccccc1F,3.54
7,CC1(C)CC2CC(C)(CN2C(=O)c2ccc([N+](=O)[O-])cc2)C1 (stereo not shown),-62.4
8,O=C(NCCN1CCOCC1)c1cc(-c2ccccc2Cl)nc2ccccc12,-15
9,CN1CCN(C(=O)c2cnn(-c3ccccc3)c2NC(=O)c2ccccc2)CC1,-17.8
10,COC(=O)C1=C(C)N(Cc2ccccc2)C(=O)N[C@H]1c1ccco1,5.95
11,CC1(C)CC2CC(C)(CN2C(=O)c2ccccc2)C1 (stereo not shown),8.08
12,COc1ccc(-n2nc(C(=O)NCC(=O)N(C)Cc3ccccc3)c3ccccc3c2=O)cc1,-8.21
13,COc1ccc(N/C=C2\CCc3ccccc3C2=O)cc1,0.787
14,COc1ccc(C(=O)c2cnc3ccccc3c2-c2ccccc2)cc1,-9.47
15,O=c1oc2ccc(C#CC3(O)CCCCC3)cc2cc1-n1cc(C2(O)CCCCC2)nn1,24.7
16,COc1cc(OC)c(N2CC34C=CC(O3)C(C(=O)O)C4C2=O)cc1Cl (stereo not shown),4.99
17,O=C(COC(=O)CNC(=O)c1ccccc1Cl)Nc1ncc(C(F)(F)F)cc1Cl,-1.76
18,CCN(CC)S(=O)(=O)c1ccc(NS(=O)(=O)c2ccc(C)c(C)c2)cc1,-21.6
19,CC(NCc1ccc(S(N)(=O)=O)cc1)C(=O)Nc1ccc([N+](=O)[O-])cc1Cl (stereo not shown),-50.5
